Screening results deposited in PubChem BioAssay by The Scripps Research Institute Molecular Screening Center.
Fam108B counter: blocks mouse Fam108B hydrolase in RBBP9 counter-screen. recombinant Fam108B, FP-Rh probe fluorescence polarization. inhibition, % at 9.51 µM. actives 0.33% (n = 300,000);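 active means inhibition above the screen mean inhibition plus 3 SD, computed separately per campaign, cut at about 18% in these data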;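 further: inhibitors lower polarization as less probe binds the enzyme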
PME-1 inh: PME-1 (human) inhibition; actives 0.53% (n = 320,000); Q9Y570; recombinant PME-1, FP-Rh probe fluorescence polarization; inhibition, % at 5.9 µM;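 active means inhibition above the campaign mean of all compounds plus 3 SD, cut at about 26% in these data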;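 further: competitive labeling of PME-1 active site by serine hydrolase directed probe; 0% = PME-1 with DMSO and 100% = wells lacking PME-1 enzyme; inhibitors block probe labeling so polarization falls and inhibition rises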
LYPLA2 inh: counter-screen for PME1 inhibitors: inhibitors of human LYPLA2. O95372. recombinant LYPLA2, FP-Rh probe fluorescence polarization. inhibition, % at 5.9 µM. actives 0.38% (n = 320,000);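 active means inhibition above the screen-wide mean plus 3 SD, limit set per campaign, cut at about 26% in these data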;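 further: 0% = LYPLA2 with DMSO and 100% = wells lacking LYPLA2 enzyme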
Target sequence (O95372 whole entry, looked up): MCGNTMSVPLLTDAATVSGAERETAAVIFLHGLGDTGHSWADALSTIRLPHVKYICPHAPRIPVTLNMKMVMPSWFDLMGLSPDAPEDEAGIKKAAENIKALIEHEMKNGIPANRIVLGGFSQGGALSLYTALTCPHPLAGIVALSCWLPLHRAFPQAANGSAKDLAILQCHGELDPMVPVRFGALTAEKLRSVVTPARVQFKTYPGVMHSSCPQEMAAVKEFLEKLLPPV
LYPLA1 counter: LYPLA1 (human) inhibition in PME1 counter-screen; O75608; recombinant LYPLA1, FP-Rh probe fluorescence polarization; inhibition, % at 5.9 µM; actives 0.16% (n = 320,000); AID 2174;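 active means inhibition above the mean of all tested compounds plus 3 SD, set per campaign, cut at about 14% in these data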;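 further: inhibitors block serine hydrolase probe labeling of LYPLA1 so polarization falls; 0% = enzyme with DMSO and 100% = wells lacking LYPLA1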
Target sequence (O75608 whole entry, looked up): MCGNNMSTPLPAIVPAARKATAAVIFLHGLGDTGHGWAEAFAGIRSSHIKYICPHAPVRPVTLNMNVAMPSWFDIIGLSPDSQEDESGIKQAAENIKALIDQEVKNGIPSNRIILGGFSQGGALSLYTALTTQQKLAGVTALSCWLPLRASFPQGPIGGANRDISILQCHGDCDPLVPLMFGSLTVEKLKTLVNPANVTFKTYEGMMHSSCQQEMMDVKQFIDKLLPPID
PREPL inhibitor: inhibitors of human prolyl oligopeptidase-like enzyme PREPL. recombinant PREPL, fluorescence polarization activity-based probe. inhibition, % at 5.96 µM. actives 0.68% (n = 320,000). AID 2751; in the data active means inhibition above about 43%;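 further: 0% = enzyme with DMSO and 100% = wells lacking enzyme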
LYPLA1 confirm: LYPLA1 (human) inhibition, confirmation counter-screen; inhibition, % at 5.9 µM; recombinant LYPLA1, FP-Rh probe fluorescence polarization; shares compounds with LYPLA1 counter; actives 69% (n = 480); AID 2233;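 active means mean inhibition across replicates above the hit cutoff set in the primary screen, cut at about 15% in these data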;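 further: loss of FP-Rh probe labeling of LYPLA1 seen as lower polarization; 0% = LYPLA1 with DMSO and 100% = wells lacking LYPLA1 enzyme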
LYPLA2 conf: LYPLA2 (human) inhibition, confirmation counter-screen | shares compounds with LYPLA2 inh | recombinant LYPLA2, FP-Rh probe fluorescence polarization | inhibition, % at 5.9 µM | actives 72% (n = 1,100);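 active means mean inhibition across replicates above the hit cutoff set in the primary screen, cut at about 26% in these data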;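 further: blocked labeling of the enzyme by serine hydrolase FP-Rh probe lowers polarization; 0% = enzyme with DMSO and 100% = wells lacking LYPLA2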
* = called active by the depositor; x = not tested or not shown. Shown are actives, neighbours in structure and some others; about 1.3% of the full set was active somewhere.

SMILES | Fam108B counter | PME-1 inh | LYPLA2 inh | LYPLA1 counter | PREPL inhibitor | LYPLA1 confirm | LYPLA2 conf
O=C1N=C(c2ccccc2)S/C1=C\c1cccs1 | 4 | 5 | -1 | -2 | 11 | x | x
COc1ccc(C(CNC(=O)COc2ccc(-c3ccccc3)cc2)N2CCOCC2)cc1 (centres undefined) | 1 | 5 | 44* | 45* | 20 | 57* | 45*
c1ccc2c(c1)nc(NCCN1CCOCC1)c1nncn12 | -1 | 1 | 9 | 6 | 1 | x | x
COCc1cc(CN2CCCC2)c(O)c2ncccc12 | 5 | 0 | 6 | -3 | 8 | x | x
CC(C)N(CCn1c(SCC(=O)Nc2cccnc2Cl)nc2ccccc2c1=O)C(C)C | x | 8 | 10 | 4 | -16 | x | x
Cc1ccc(OCc2cc(C(=O)N3CCC(Oc4cccnc4)CC3)no2)cc1C | -3 | 1 | 48* | 38* | 6 | 38* | 38*
COc1ccc(N2CCN(C(=S)Nc3ccccc3)CC2)cc1 | -5 | -1 | -3 | 1 | 5 | x | x
O=[N+]([O-])c1cccc(/C=N/N2CCN(Cc3ccc(Cl)cc3)CC2)c1 | 0 | 7 | 41* | 29* | 30 | 37* | 53*
COc1ccc(S(=O)(=O)N2CCOCC2)cc1NC(=O)c1cc(=O)[nH]c2ccccc12 | x | -5 | -1 | -3 | 8 | x | x
NS(=O)(=O)c1ccc(CCNC(=O)CSCC(=O)Nc2ccc(Cl)cc2)cc1 | x | 5 | -4 | -4 | -7 | x | x
COc1ccc(C2(C)CC(C)(C)Nc3ccccc32)cc1 (centres undefined) | -2 | -2 | 2 | -2 | -5 | x | x
COC(=O)c1ccc([N+](=O)[O-])cc1N1C(=O)C2C3CCC(C3)C2C1=O (centres undefined) | -3 | 5 | -10 | -1 | 6 | x | x
Oc1c(Br)cc(Br)cc1/C=N/Nc1ccc(Cl)nn1 | 5 | 1 | 2 | 0 | 2 | x | x
O=C(COC(=O)c1cc([N+](=O)[O-])ccc1N1CCOCC1)Nc1cccc(F)c1 | -1 | 2 | -4 | -2 | 18 | x | x
CCN1C(=O)[C@H]2[C@@H](c3ccc(-c4ccc(Cl)c(Cl)c4)c(OC)c3)N[C@@](C)(C(=O)OC)[C@H]2C1=O | 1 | 4 | 6 | 5 | 18 | x | x
O=C(CCS(=O)(=O)c1ccc(Br)cc1)N1CCCCCC1 | 0 | 2 | 14 | 3 | 2 | x | x
Nc1nc(NCc2ccco2)nc(N2CCN(Cc3ccccc3)CC2)c1[N+](=O)[O-] | 0 | 5 | 48* | 29* | -6 | 42* | 48*
CC(=O)N1CCC2(CC1)C/C(=N\NC(=S)Nc1ccccc1C)c1cc(O)ccc1O2 | 0 | -3 | 48* | 17* | 31 | 29* | 55*
O=C(CCCCCN1C(=O)c2ccccc2C1=O)Oc1ccc2c3c(c(=O)oc2c1)CCC3 | 0 | 6 | 20 | 32* | 15 | 51* | x
Cc1[nH]c2ccccc2c1C(=O)CN1CCN(C/C=C/c2ccccc2)CC1 | 2 | 0 | 56* | 31* | 12 | 31* | 54*
COc1ccc(-n2nc(C(=O)NCC(=O)N3CCN(Cc4ccccc4)CC3)c3ccccc3c2=O)cc1 | 3 | -5 | 69* | 43* | -1 | 47* | 67*
O=C(NNc1nc2cc3c(cc2s1)OCCO3)c1ccc(F)cc1 | 3 | 7 | 1 | -1 | 12 | x | x
CCC(=O)N1CCN(c2ccc(NC(=S)NC(=O)c3ccc(OC)c([N+](=O)[O-])c3)cc2)CC1 | 1 | 7 | 63* | 56* | 5 | 70* | 81*
O=C1CCC([N+](=O)[O-])C(c2ccc(-c3ccccc3)cc2)N1 (centres undefined) | 3 | 7 | 11 | 22* | 4 | 24* | x
O=C(Nc1ccc2oc(-c3cccnc3)nc2c1)c1ccc2c(c1)OCCO2 | -6 | -15 | 47* | 21* | 10 | 53* | 49*
SMILES | Fam108B counter | PME-1 inh | LYPLA2 inh | LYPLA1 counter | PREPL inhibitor | LYPLA1 confirm | LYPLA2 conf
COc1ccc(CNS(=O)(=O)c2cn(C)c(=O)n(C)c2=O)cc1 | -2 | 2 | 1 | 1 | 2 | x | x
O=C(CC1SC(N2CCCCC2)=NC1=O)Nc1ccc(C(=O)NCCc2ccc(F)cc2)cc1 (centres undefined) | x | 5 | 49* | 2 | 5 | x | 39*
COc1ccccc1NC(=O)CCn1c(=O)c2cccn2c2ccccc21 | 1 | 2 | 26* | -2 | -1 | x | -5
O=C(CCS(=O)(=O)c1ccccc1)NNC(=O)CSc1ccccc1F | x | x | x | x | 14 | x | x
O=C(C1=C[C@H](c2ccc(C(F)(F)F)cc2)C[C@H](OCc2ccc(CO)cc2)O1)N1CCOCC1 | 3 | 2 | 7 | 3 | 29 | x | x
CCCCCCCCCCCC(=O)N1CC(=O)NC(=O)C1 | 1 | 0 | 6 | 3 | 6 | x | x
O=c1[nH]c(CN2CCN(C/C=C/c3ccccc3)CC2)nc2cc(Cl)ccc12 | 3 | 1 | 32* | 34* | -39 | 41* | 31*
CCn1c(SCC(=O)N(C)Cc2ccc(OC)c(F)c2)nc2cc(S(N)(=O)=O)ccc21 | -2 | -2 | 10 | 0 | 7 | x | x
O=C(CN(C(=O)c1csnn1)c1cccc(C(F)(F)F)c1)NCCc1ccccc1 | 0 | 3 | -1 | -2 | 1 | x | x
COc1ccc(CN2C=C3C(=O)C(C)(OC(=O)CCc4ccccc4)C(=O)C=C3C=C2c2ccc(C#N)cc2)cc1 (centres undefined) | 9 | 10 | 2 | -5 | 33 | x | x
O=C(O)c1ccc2c(c1)C(=O)N(CCCCCCCN1C(=O)c3ccc(C(=O)O)cc3C1=O)C2=O | -2 | -4 | 47* | 69* | 4 | 73* | 48*
COc1ccc(CN2CCN(Cc3cccc(Oc4ccccc4)c3)CC2)c(OC)c1OC | 3 | 0 | 26* | 21* | 6 | 31* | 21
Clc1cccc(N2CCN(CCNc3nc4ccccc4n4cnnc34)CC2)c1 | 0 | 5 | 67* | 17* | 24 | 32* | 62*
O=C(c1cc(COc2cccc(C(F)(F)F)c2)on1)N1CCC(Oc2cccnc2)CC1 | -1 | 8 | 35* | 40* | 6 | 50* | 38*
CC(=C/c1ccc(C(C)C)cc1)/C=N/NC(=O)Cn1nnnc1N | -1 | -6 | 40* | 1 | 7 | x | 40*
NS(=O)(=O)c1ccc(CCNC(=O)c2cc([N+](=O)[O-])ccc2N2CCCCC2)cc1 | -1 | 2 | 30* | 78* | 9 | 77* | 14
OC(CN1CCN(c2cccc(C(F)(F)F)c2)CC1)c1c[nH]c2ccccc12 (centres undefined) | 6 | 5 | 57* | 23* | 37 | 30* | 49*
COCC(=O)N(C)C[C@H]1N[C@@](C)(C(=O)OC)[C@H]2C(=O)N(C)C(=O)[C@@H]12 | x | x | x | x | 17 | x | x
CCCCC(=Nc1ccc(N)cc1)C1=C(O)C(C(=O)OC)C(C)(C)CC1=O (centres undefined) | 13 | 41* | 28* | 23* | 30 | 3 | 5
